# PLK1 PBD inh: Plk1 (human) PBD binding inhibition. Plk1 PBD phosphopeptide binding, fluorescence polarization. P53350. inhibition, %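 (tested at about 20 µM)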. actives 0.13% (n = 97,000). AID 693; in the data active means inhibition above about 34%, passing the limit was not always enough
# Target sequence (P53350 whole entry, looked up): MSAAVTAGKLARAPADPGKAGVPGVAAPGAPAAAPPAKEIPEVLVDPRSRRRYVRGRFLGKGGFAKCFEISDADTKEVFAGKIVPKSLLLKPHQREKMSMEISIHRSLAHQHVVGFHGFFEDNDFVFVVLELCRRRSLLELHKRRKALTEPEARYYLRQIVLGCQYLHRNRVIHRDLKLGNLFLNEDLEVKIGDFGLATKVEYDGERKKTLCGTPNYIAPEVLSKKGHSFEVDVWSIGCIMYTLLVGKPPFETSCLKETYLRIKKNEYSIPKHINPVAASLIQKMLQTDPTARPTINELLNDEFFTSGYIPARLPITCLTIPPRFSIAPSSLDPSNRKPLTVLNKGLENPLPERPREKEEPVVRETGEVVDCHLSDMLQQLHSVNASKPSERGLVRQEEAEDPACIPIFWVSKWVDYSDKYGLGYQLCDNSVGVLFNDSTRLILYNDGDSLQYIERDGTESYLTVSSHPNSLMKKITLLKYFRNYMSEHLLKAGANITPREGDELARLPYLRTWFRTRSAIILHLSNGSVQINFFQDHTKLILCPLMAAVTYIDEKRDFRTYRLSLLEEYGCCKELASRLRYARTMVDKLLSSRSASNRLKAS
# CYP2C19 act: cytochrome P450 2C19 (human) activation. P33261. recombinant CYP2C19, luciferin-H EGE luminescence; hits give high values; 0 = fully inhibited enzyme, 1 = untreated enzyme. activation factor at 5 µM. 96,000 tested, under 10 active;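 active means activation factor of at least 2 at 5 µM in the primary screen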;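 further: 0 = wells with 2.5 mM tranylcypromine and 1 = vehicle-only wells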
# CYP2C9 inhib: human CYP2C9 inhibition; inhibition, % at 5 µM; actives 20% (n = 96,000); CYP2C9 Supersomes, luciferin-H conversion, luminescence;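 active means blocking of liver enzyme CYP2C9 beyond about 50% at 5 µM, limit read from the data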
# CYP2C19 inhib: blocks human cytochrome P450 2C19 | inhibition, % at 5 µM | P33261 | actives 21% (n = 96,000) | CYP2C19 Supersomes, luciferin-H EGE luminescence, 30 min;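 active means CYP2C19 inhibition above a set limit at 5 µM in the primary screen, cut at about 50% in these data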;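 further: plate controls were negative control wells for no effect and 2.5 mM tranylcypromine positive control for full effect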
# PLK1 kinase inh: PLK1 (human) kinase inhibition | recombinant PLK1 kinase, TR-FRET peptide phosphorylation | inhibition, % at 10 µM | P53350 | actives 0.53% (n = 97,000);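 active means inhibition of 50% or more in the single-concentration screen; inactive means inhibition below 50%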;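 further: 0% = DMSO max control and 100% = H-89 dihydrochloride min control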
# CYP2C9 act: CYP2C9 (human) activation. activation factor at 5 µM. recombinant CYP2C9, luciferin-H conversion, luminescence; hits give high values; factor 1 = untreated enzyme, 0 = blocked. actives 1.4% (n = 96,000). AID 1024. P11712;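 active means activation factor of 2 or more for CYP2C9 at a 5 µM dose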;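 further: 0 = sulfaphenazole-blocked wells and 1 = vehicle-only wells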
# * marks the source's active call; other numbers are inactive results; · = not tested or not shown. Sampled rows, rich in hits. Any-hit rate of the full collection: about 28%.
SMILES,PLK1 PBD inh,CYP2C19 act,CYP2C9 inhib,CYP2C19 inhib,PLK1 kinase inh,CYP2C9 act
COc1ccc(C2Nc3ccccc3C(=O)N2c2ccccc2)cc1COc1ccccn1 (stereo not given),0,0.7,59*,30,-14,0.4
O=C(NCCN1CCOCC1)c1cc2sccc2n1Cc1ccc(Cl)cc1,·,0.3,69*,70*,·,0.3
O=C(NC1CCCCCC1)C1CCN(S(=O)(=O)c2ccc(F)cc2)CC1,8,1,-3,4,-10,1
N#CN=C1CCCCCN1CC(N)=O,-3,1,-2,2,-8,1
O=[n+]1c2c(n([O-])c3c1CCCC3)CCCCC2,-15,1,0,2,-13,1
Cc1ccc(-n2nnnc2SCCNS(=O)(=O)c2ccccc2)cc1C,11,0.3,-96,75*,19,2*
O=C(C1CCCN(S(=O)(=O)c2cccs2)C1)N1CCC(N2CCCCC2)CC1 (stereo not given),·,1.1,8,-11,·,0.9
CC(C)C(NC(=O)c1ccc(C(C)(C)C)cc1)C(=O)NC1=NCCS1 (stereo not given),17,1,20,5,-7,0.8
COc1ccc(-n2nc3cc(C)c(N)c(Br)c3n2)cc1,-9,0.8,-1,17,-2,1
COCCCNC(=O)COc1ccc(Cl)c(C)c1,·,0.2,-6,84*,·,1.1
CCC1CCCCN1C(=O)CSc1nnc(-c2ccc(OC)cc2)o1 (stereo not given),4,0.2,34,85*,-20,0.7
COc1ccc(OC)c(S(=O)(=O)Nc2ccc(CC(=O)O)cc2)c1,·,1,2,-3,·,1
CCCn1c(SCc2nc(-c3cccs3)no2)nnc1-c1ccncc1,17,0.4,30,56*,-3,0.7
Cc1ccc(S(=O)(=O)NNc2ccccc2)cc1,-4,0.8,-16,20,-10,1.2
Cc1ccc(-c2c(C#N)c(N)n3c(nc4ccccc43)c2C#N)cc1,-2,0.9,64*,12,-10,0.4
CC(=C1C(=O)c2ccccc2C1=O)N1CCC(C(N)=O)(N2CCCCC2)CC1,-22,1,-6,-2,-18,1.1
COC(=O)COc1ccc2c(-c3ccc(OC)cc3)cc(=O)oc2c1,6,0.5,30,52*,0,0.7
c1cncc(-c2nn3c(Cn4cnc5ccccc54)nnc3s2)c1,1,0.8,17,16,5,0.8
O=S(=O)(c1cccs1)N1CCc2ccccc21,-4,0.5,-131,51*,-5,2.3*
Nc1ccc(C(=O)Nc2ccco2)cc1,-11,·,·,·,-4,·
CC(=O)Nc1ccc2ccc3cccc4ccc1c2c34,-22,·,·,·,-9,·
O=[N+]([O-])c1cc(/C=N/OCc2c(Cl)cccc2Cl)ccc1N1CCOCC1,-14,0.9,37,7,-5,0.6
COC(=O)c1ccccc1S(=O)(=O)N1Cc2cc([N+](=O)[O-])ccc2Oc2ccccc21,-2,0,62*,100*,-10,0.4
CCOC(=O)Cn1c2c(c(=N)c3c1CCC3)CCC2,-3,1,0,-3,-2,1
Nc1c(-c2ccccc2)n[nH]c1-c1ccccc1,15,0.3,40,75*,-12,0.6
SMILES,PLK1 PBD inh,CYP2C19 act,CYP2C9 inhib,CYP2C19 inhib,PLK1 kinase inh,CYP2C9 act
CCOC(=O)c1ccccc1NC(=O)Cn1c(-c2nonc2N)nc2ccccc21,·,0.2,92*,76*,·,0.1
Cc1oc(-c2ccc(Cl)cc2)nc1CN1CCC(C(=O)N2CCN(Cc3ccccc3)CC2)CC1,-11,0.9,20,7,59*,0.8
Clc1ccc2c(Cl)c(-c3nnc(-c4ccccc4)o3)sc2c1,6,·,·,·,-13,·
COc1cc(SC#N)ccc1N=Cc1c(C)[nH]n(-c2cccc3ccccc23)c1=O,-11,0.9,16,14,-10,0.8
CCCCn1c(SCc2nc(N)nc(Nc3ccccc3C)n2)nc2ccccc2c1=O,4,0.1,99*,87*,3,0
Cc1cc(C(=O)CCC(=O)N2CCN(S(=O)(=O)c3cccs3)CC2)c(C)s1,-6,0.9,22,5,4,0.8
CC(C)(C)C1CCC(=O)C(C2(O)C(=O)Nc3ccccc32)C1 (stereo not given),-4,0.9,-27,6,-20,1.3
Nc1c(C(=O)c2ccccc2)sc2snc(SCC(=O)c3ccccc3)c12,-47,0.7,83*,26,21,0.2
COc1ccc(NC(=O)C2CCCN(c3c4c(nc5ncnn35)CCC4)C2)cc1 (stereo not given),·,0.7,80*,31,·,0.2
O=C(CS(=O)(=O)c1c[nH]c2ccccc12)N1CCCCC1,-36,0.4,-10,64*,-6,1.1
COC(=O)C1=C(C(=O)c2ccc(C)cc2)C(c2ccc(OC)c(OC)c2)n2nnnc2N1 (stereo not given),-18,1.1,-23,-9,-8,1.2
S=C(c1ccc(-c2ccccc2Cl)o1)N1CCOCC1,·,0.6,-55,44,·,1.5
Cc1oc(-c2ccc(Cl)cc2)nc1CS(=O)CC(=O)NCc1cccs1 (stereo not given),-18,0.9,40,11,-4,0.6
CCCn1[nH]cc(SC)c(=O)c1=O,-29,1,-3,0,-8,1
COc1cccc(C2C(C#N)=C(N)Oc3c2oc(CO)cc3=O)c1 (stereo not given),-14,·,·,·,-2,·
O=C(Nc1ccc(F)c(Cl)c1)c1ccc2c(=O)n3c(nc2c1)CCCCC3,-7,1,8,3,5,0.9
CCS(=O)(=O)Nc1ccc(Cc2ccncc2)cc1,-24,0.1,95*,93*,-10,0.1
OC(CNCc1ccco1)Cn1c2ccc(Br)cc2c2cc(Br)ccc21 (stereo not given),-14,1,5,-1,-6,0.9
O=c1[nH]c(NCCO)nc2c1C1(CCCCC1)Cc1ccccc1-2,9,1,6,-1,-18,0.9
CCOC(=O)c1ccc(N2C(=O)CC(N(C)CCc3ccc(OC)c(OC)c3)C2=O)cc1 (stereo not given),4,0.3,55*,73*,-6,0.4
COc1ccc(CCNS(=O)(=O)c2cn(C)c(=O)n(C)c2=O)cc1OC,-23,0.8,4,22,-12,1
O=C(NCC1CCCO1)c1onc(CSc2ccccc2F)c1C(=O)O (stereo not given),-40,0.8,19,18,-3,0.8

# Screening results (PubChem BioAssay)
